High-throughput results: PubChem BioAssay, National Center for Advancing Translational Sciences (NCATS)
CtBP-E1A blk = CtBP/E1A binding inhibition. AlphaScreen GST-E1A/His-CtBP binding, 1536-well; hits give low values. activity change, % (concentration not given with the values). hit rate 0.49% among 340,000; in the data active = activity change below about -65%; inconclusive = mostly about -30% to -63%
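Protein mix (5X: 125 nM each GST-E1A, His-CtBP) was incubated with pinned compound 2 h at 37 deg C in dark, in 50 mM Tris pH 8.0 buffer with 300 mM NaCl. Glutathione donor and nickel acceptor beads followed; AlphaScreen signal read after 1 h.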
PKM2 activator = activators of human pyruvate kinase M2. hit rate 0.34% among 260,000. P14618. Potency, µM (top dose mostly 57.5 µM), most hits filed as activators. purified PKM2, Kinase-Glo ATP luminescence, activation; response scale: 0% is enzyme alone, no compound; note: nearly all actives have a fitted effect of over 55% in size
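ATP formation by purified human PK-M2, quantified via coupled luciferase luminescence after 1 h at room temperature with 0.1 mM ADP and 0.5 mM PEP final.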
Six1-Eya2 inh = blocks human Six1 binding to Eya2 | Q15475+O00167 | AlphaScreen GST-Six1/His-Eya2 binding, biochemical; hits give low values | activity change, % (no concentration beside the values) | hit rate 0.56% among 360,000 | AID 651725; in the data active = activity change below about -65%; inconclusive = mostly about -30% to -63%
Target sequence (O00167 whole entry, looked up): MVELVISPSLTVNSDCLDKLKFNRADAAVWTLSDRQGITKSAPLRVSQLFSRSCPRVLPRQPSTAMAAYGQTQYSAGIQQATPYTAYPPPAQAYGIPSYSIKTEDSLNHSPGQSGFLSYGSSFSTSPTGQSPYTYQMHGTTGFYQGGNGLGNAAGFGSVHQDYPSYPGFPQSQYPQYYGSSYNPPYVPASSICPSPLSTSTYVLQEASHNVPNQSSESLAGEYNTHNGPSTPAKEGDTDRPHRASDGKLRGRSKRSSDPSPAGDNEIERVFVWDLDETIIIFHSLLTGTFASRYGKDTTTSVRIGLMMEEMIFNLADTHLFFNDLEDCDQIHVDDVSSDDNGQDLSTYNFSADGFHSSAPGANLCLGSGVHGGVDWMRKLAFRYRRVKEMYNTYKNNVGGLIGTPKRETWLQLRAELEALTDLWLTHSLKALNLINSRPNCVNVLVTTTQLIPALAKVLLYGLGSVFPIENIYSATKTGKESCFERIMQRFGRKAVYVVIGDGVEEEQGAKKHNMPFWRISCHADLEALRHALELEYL
Target sequence (Q15475 whole entry, looked up): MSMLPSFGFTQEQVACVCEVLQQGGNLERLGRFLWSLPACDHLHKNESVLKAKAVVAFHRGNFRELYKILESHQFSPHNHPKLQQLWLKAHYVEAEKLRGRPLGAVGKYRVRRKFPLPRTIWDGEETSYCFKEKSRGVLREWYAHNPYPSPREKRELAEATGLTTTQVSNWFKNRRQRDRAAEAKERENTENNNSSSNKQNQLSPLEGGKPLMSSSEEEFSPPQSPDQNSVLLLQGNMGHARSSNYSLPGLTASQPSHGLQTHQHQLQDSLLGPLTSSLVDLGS
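Six1/Eya2 binding was read as AlphaScreen signal after compounds were pinned into GST-Six1 plus His-tagged Eya2 (5X stock 250/500 nM) in pH 8.0 Tris/NaCl/TCEP buffer, beads added, then incubated 1 h, 37 C, dark.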
VP16 counter = counter-screen for ROR gamma inhibitors: Gal4-VP16 reporter | Drosophila S2 Gal4-VP16 UAS-luciferase, luminescence, 20 h | Potency, µM (top dose mostly 53.6 µM), usual class: inhibitors | hit rate 3.5% among 310,000 | AID 2546;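 note: Gal4-VP16 expression switched on by copper sulfate through the metallothionein promoter; nearly all actives have a fitted effect of over 50% in size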
RORgamma inh = ROR gamma (mouse) transcription inhibition | Drosophila S2 Gal4-RORgamma UAS-luciferase reporter, 20 h | Potency, µM (top dose mostly 53.6 µM), actives largely listed as inhibitors | hit rate 5.4% among 310,000; note: nearly all actives have a fitted effect of over 60% in size
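Luminescence from a UAS-regulated Photinus luciferase reporter in stably transfected Drosophila Schneider cells is measured; decreased signal marks ROR gamma inhibition. Fusion expression is induced by 700 uM copper sulfate for 20 hr.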
Each line names hits and unclear results; the compound was inactive in the other large screens. Most compounds without a hit are left out; they make up all but 5.6% or so of the library. Unless noted, calls come from the whole dose curve; as a rule, active = well fitted curve in the direction sought with a large enough effect; inconclusive = small, poorly fitted or top-dose-only effect, or another doubt; inactive = no such curve, though single readings can be large; an effect the other way counts as inactive or inconclusive.

Cc1ccn(C(=O)c2ccc(NC(=O)CC(C)C)cc2)n1	none
NS(=O)(=O)c1ccc(NS(=O)(=O)c2ccc(NC(=S)Nc3ccccc3)cc2)cc1	none
O=S(=O)(NCc1ccco1)c1ccc2c(c1)Cc1ccccc1-2	VP16 counter 8.9µM, RORgamma inh inconclusive
Cc1cccc(C)c1-n1c(C)cc(/C=N/NC(=O)CSc2ncccn2)c1C	VP16 counter 16µM, RORgamma inh inconclusive
Cc1ccccc1/C=N/NC(=O)c1cccnc1	none
O=C(NN1C(=O)/C(=C/C=C/c2ccco2)SC1=S)c1ccccc1O	CtBP-E1A blk inconclusive, PKM2 activator inconclusive, Six1-Eya2 inh -72.3
Cc1cccnc1NC(=O)Nc1cccc(Cl)c1	none
CCOC(=O)c1cnc2c(-c3ccccc3)cnn2c1N	VP16 counter 11µM, RORgamma inh 1.6µM
C/C(=N/NC(=O)c1ccc(O)cc1)c1cccc([N+](=O)[O-])c1	VP16 counter 13µM, RORgamma inh 3.2µM
CC1=NN(c2ccccc2)C(=O)C1N=Nc1cccc(O)c1 (stereo not drawn)	CtBP-E1A blk inconclusive, VP16 counter inconclusive, RORgamma inh inconclusive
O=C(CSC(=S)N1CCCCC1)Nc1nc(-c2ccccc2)c(-c2ccccc2)o1	VP16 counter inconclusive, RORgamma inh 5.62µM
COCCN=C1NN=C(c2ccc(C)c([N+](=O)[O-])c2)CS1	RORgamma inh 13µM
CCN(CC)C(=O)N1CCN(S(=O)(=O)c2c(C)cc(C)cc2C)CC1	none
CC(C)C(=O)NC(=S)Nc1c(Cl)ccc2nsnc12	RORgamma inh 13µM
CCCc1ccc(S(=O)(=O)NCc2nnc(SC)n2C)cc1	none (no result: PKM2 activator)
O=C(O)c1cc(-c2ccco2)nn1-c1ccc(Cl)cc1	Six1-Eya2 inh inconclusive
CCc1ccc(NC(=O)CNC(=O)[C@@H]2Cc3ccccc3CN2C(=O)OC(C)(C)C)cc1	none (no result: CtBP-E1A blk, PKM2 activator)
C=CCc1cccc(CNc2nc3ccccc3n2C)c1O	PKM2 activator 32µM, RORgamma inh inconclusive
Cc1ccc(NC(=O)c2ccc([N+](=O)[O-])o2)cc1C	RORgamma inh 7.94µM
COc1cccc(NC(=S)N2CCN(Cc3ccccc3)CC2)c1	VP16 counter 20µM, RORgamma inh inconclusive
CC(C)[C@H](NS(=O)(=O)c1cccc(Cl)c1)C(=O)OCC(=O)NC(=O)CN1CCCC1=O	none (no result: CtBP-E1A blk, PKM2 activator, VP16 counter, RORgamma inh)
CCOC(=O)c1cc(C#N)c(Nc2ccccc2OC)nc1C(F)(F)F	none
O=C(Nc1nc2ccccc2[nH]1)c1ccc(Cl)cc1	VP16 counter 2.8µM, RORgamma inh 13µM
CCOC(=O)C1=C(C)Nc2nc3ccccc3n2C1c1ccc(O)cc1 (stereo not drawn)	none
Cc1ccccc1C(=O)N[C@H](C(=O)Nc1ccc(Cl)c(Cl)c1)C(C)C	none
CCOC(=O)Cn1c(=O)oc2cc(S(=O)(=O)NCCc3ccc(C)cc3)ccc21	VP16 counter inconclusive, RORgamma inh inconclusive
O=C(O)c1ccccc1/C=N/NC(=S)NC1CCCCC1	none
N#Cc1cnc(NN)nc1	none
COc1ccccc1Nc1nc(C)cc(C)c1C(N)=O	none
Cc1cc(/C=N/NC(=O)c2ccncc2)c(C)n1-c1ccccc1	VP16 counter inconclusive, RORgamma inh 10µM
CNC(=S)/N=C(\Nc1ccc(C)cc1)c1ccccc1	VP16 counter 16µM, RORgamma inh 2.5µM
CCCCCCOc1ccc(C(=N)N(CCCC)CCCC)c2ccccc12	VP16 counter 22µM, RORgamma inh inconclusive (no result: CtBP-E1A blk, PKM2 activator, Six1-Eya2 inh)
Cc1nc2c(N)nn(C)c2nc1C	none (no result: PKM2 activator, VP16 counter, RORgamma inh)
COc1ccccc1-c1cn[nH]c1-c1ccc(OCc2ccc([N+](=O)[O-])cc2)cc1O	RORgamma inh inconclusive
Cc1ccc(C(=O)NCCn2cc(SCC(=O)Nc3cc(C)on3)c3ccccc32)cc1	RORgamma inh inconclusive
